# From PubChem BioAssay (NCATS)
# Records with an inconclusive call do not appear. Entries that show only a call come without a potency. A number with no mark means an inactive call. Active and inactive are the calls of the source. Calls come from the whole dose curve; as a rule, active = well fitted inhibition curve with a large enough effect; inconclusive = small, poorly fitted or top-dose-only effect; inactive = no such curve, though single readings can be large or run the other way.
# Key:
# [1] = test system: Zika virus NS2B-NS3 protease (unlinked complex); experiment: Primary screen GU Rhodamine qHTS for Zika virus inhibitors: Unlinked NS2B-NS3 protease assay (AID 1347159); note: nearly all actives have a fitted effect of over 60% in size
# Method in brief: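 In dose–response format, inhibition of unlinked protease (25 nM) was measured with 1.5 microM bis-peptide Rhodamine110 substrate. Aprotinin served as the intraplate control.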
# [2] = test system: Zika virus NS2B-NS3 protease (linked construct); experiment: Primary screen NINDS Rhodamine qHTS for Zika virus inhibitors (AID 1347160); note: nearly all actives have a fitted effect of over 55% in size
# Method in brief: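 Each compound, titrated, sat 15 min with 25 nM linked protease before 1.5 microM Rhodamine110 substrate went in. Fluorescence gain over the next 15 min, in pH 8.0 Tris with Tween 20, gave Hill-fitted curves.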
structure (smiles),measurement,setting,value
Cc1ccccc1-n1c([C@H](C)Nc2nc(N)nc3nc[nH]c23)nc2cccc(C)c2c1=O,Potency,[1],inactive
same,Potency,[2],inactive
OCc1ccc(O[C@@H]2O[C@H](CO)[C@@H](O)[C@H](O)[C@H]2O)cc1,Potency,[1],inactive
same,Potency,[2],inactive
CC12CCC3c4ccc(OC5OC(C(=O)O)C(O)C(O)C5O)cc4CCC3C1CCC2O (stereo not given),Potency,[1],inactive
same,Potency,[2],inactive
C[C@@H]1O[C@@H](O[C@H]2[C@H](O)[C@@H](O[C@@H]3O[C@H](CO)[C@@H](O)[C@H](O[C@@H]4O[C@H](CO)[C@@H](O)[C@H](O)[C@H]4O)[C@H]3O)[C@H](O[C@H]3CC[C@@]4(C)C(=CC[C@@H]5C4CC[C@@]4(C)C5C[C@@H]5OC6(CC[C@@](C)(CO[C@@H]7O[C@H](CO)[C@@H](O)[C@H](O)[C@H]7O)O6)[C@@H](C)[C@@H]54)C3)O[C@@H]2CO)[C@H](O)[C@H](O)[C@H]1OC1OC(CO)C(O)C(O)C1O (stereo not given in full),"activity change, negative = inhibition",[1],-17.5% [at 19.1 µM]
same,"activity change, negative = inhibition",[2],-10.4% [at 10.7 µM]
CNCc1ccc(-c2cc(-c3nc(-c4ccc(S(=O)(=O)C(C)C)cc4)cnc3N)on2)cc1,Potency,[1],inactive
same,Potency,[2],inactive
Cc1ccc(F)cc1C(=O)Nc1ccc(C(=O)N2Cc3cccn3Cc3ccccc32)c(Cl)c1,Potency,[1],inactive
same,Potency,[2],inactive
CCN(CC)CCN(Cc1ccc(-c2ccc(C(F)(F)F)cc2)cc1)C(=O)Cn1c(SCc2ccc(F)cc2)nc(=O)c2c1CCC2,Potency,[1],inactive
same,Potency,[2],inactive
O=C(Nc1ccccc1-c1cn2c(CN3CCNCC3)csc2n1)c1ccc2ccccc2n1,Potency,[1],inactive
same,Potency,[2],inactive
O=C(NCC(O)CO)c1ccncc1Nc1ccc(I)cc1F (stereo not given),Potency,[1],inactive
same,Potency,[2],inactive
CO[C@H]1/C=C/[C@@](C)(O)/C=C/C(=O)O[C@H](C)[C@@H](C)CC/C=C/1C,Potency,[1],inactive
same,Potency,[2],inactive
CCCN1CCN(c2ccc(C(=O)NC3(C(=O)NCC#N)CCCCC3)cc2)CC1,Potency,[1],inactive
same,Potency,[2],inactive
C[C@@H]1C(=O)OC[C@H]2C(C(=O)O)=C[C@@H]3CC(C)(C)C[C@]312,Potency,[1],inactive
same,Potency,[2],inactive
C[C@@H]1O[C@@H](O[C@H]2[C@H](OC(=O)[C@]34CCC(C)(C)C[C@H]3C3=CCC5[C@@]6(C)C[C@H](O)[C@H](O[C@@H]7O[C@H](CO)[C@@H](O)[C@H](O)[C@H]7O)[C@@](C)(CO)C6[C@H](O)C[C@@]5(C)[C@]3(C)CC4)OC[C@H](O)[C@@H]2O)[C@H](O)[C@H](O)[C@H]1O[C@@H]1OC[C@@H](O)[C@H](O[C@@H]2OC[C@](O)(CO)[C@H]2O)[C@H]1O (stereo not given in full),"activity change, negative = inhibition",[1],-1.32% [at 19.1 µM]
same,"activity change, negative = inhibition",[2],21.5% [at 10.7 µM]
CCCNc1ccc2ncc(-c3ccc4[nH]ncc4c3)n2n1,Potency,[1],inactive
same,Potency,[2],inactive
CC1=CC(=O)CC(C)(CO)C1(O)/C=C/C(C)O[C@@H]1O[C@H](CO)[C@@H](O)[C@H](O)[C@H]1O (stereo not given in full),Potency,[1],inactive
same,Potency,[2],inactive
CN(C)C(=O)NC1CCC(CCN2CCN(c3cccc(Cl)c3Cl)CC2)CC1 (stereo not given),"activity change, negative = inhibition",[1],13.9% [at 19.1 µM]
same,outcome,[2],inactive [at 10.7 µM]
CNS(=O)(=O)c1ccccc1Nc1nc(Nc2ccc(N3CCN(C)CC3)cc2OC)ncc1Cl,Potency,[1],inactive
same,Potency,[2],inactive
Cc1ccc(C(=O)N(CCCN)C(c2nc3cc(Cl)ccc3c(=O)n2Cc2ccccc2)C(C)C)cc1 (stereo not given),Potency,[1],inactive
same,Potency,[2],inactive
CC(C)(C)NCCCNC(=O)c1cccc(Br)c1,Potency,[1],inactive
same,Potency,[2],inactive
Cc1cc(C(=O)N2Cc3cnn(C)c3Nc3ccccc32)ccc1CNC(=O)N1CCC[C@H]1C(=S)N1CCCN(C)CC1,Potency,[1],inactive
same,Potency,[2],inactive
CCC(C)C(=O)OC1CC(O)C23C4OCC5(C(O)CC2C1(C)C(O)O4)C3C(=O)CC1(C)C(c2ccoc2)CC2OC215 (stereo not given),Potency,[1],inactive
same,Potency,[2],inactive
CCN1CCN(Cc2ccc(Nc3ncc(F)c(-c4cc(F)c5nc(C)n(C(C)C)c5c4)n3)nc2)CC1,Potency,[1],inactive
same,Potency,[2],inactive
CC1=C2C[C@H]3O[C@@]3(C)CCC3O[C@@]3(C)C[C@@]2(O)OC1=O (stereo not given in full),Potency,[1],inactive
same,Potency,[2],inactive
C[C@]1(CO)CCC[C@]2(C)C3=C(CCC12)COC3 (stereo not given in full),Potency,[1],inactive
same,Potency,[2],inactive
COc1cc(Br)c(S(=O)(=O)Nc2ccc(C(F)(F)F)c(O[C@@H]3CCN(C)C3)c2)cc1OC,Potency,[1],inactive
same,Potency,[2],inactive
O=C(CC(c1ccccc1)c1ccccc1)N1CCN(C(c2ccccc2)c2ccccc2)CC1,Potency,[1],inactive
same,Potency,[2],inactive
COC(=O)Cc1cc2c(c([N+](=O)[O-])c1)N(C(=O)CC[C@H](N)C(=O)O)CC2,Potency,[1],inactive
same,Potency,[2],inactive
C[C@@]1(O)[C@H](O)[C@@H](CO)O[C@H]1n1ccc(N)nc1=O,Potency,[1],inactive
same,Potency,[2],inactive
CC(=O)N1CCc2ccc(O)c(OC3OC(COC4OCC(O)(CO)C4O)C(O)C(O)C3O)c2C1Cc1ccc(O)cc1 (stereo not given),Potency,[1],inactive
same,Potency,[2],inactive
CC1CCC2(OC1)OC1CC3C4CCC5C[C@@H](O[C@@H]6O[C@H](CO[C@@H]7OC[C@@H](O)[C@H](O)[C@H]7O)[C@H](O)[C@H](O)[C@H]6O)CC[C@]5(C)C4CC[C@]3(C)C1C2C (stereo not given in full),Potency,[1],inactive
same,Potency,[2],inactive
COC1=CC(=O)CC(C)C12Oc1cc(OC)cc(O)c1C2=O (stereo not given),Potency,[1],inactive
same,Potency,[2],inactive
CCC(C)C(=O)OC1CC(O)C23C4OCC5(C(O)CC2C1(C)C(O)O4)C3C(=O)C(O)C1(C)C(O)(c2ccoc2)CC2OC251 (stereo not given),Potency,[1],inactive
same,Potency,[2],inactive
COC(=O)C[C@H]1C(C)(C)[C@H](OC(=O)C(C)C)[C@@]2(O)C(=O)[C@]1(C)C1CC[C@]3(C)C(CC(=O)O[C@H]3c3ccoc3)[C@]13O[C@@H]32 (stereo not given in full),Potency,[1],inactive
same,Potency,[2],inactive
O=C(NCc1ccc(S(=O)(=O)c2cc(F)cc(F)c2)cc1)c1ccc2nccn2c1,Potency,[1],inactive
same,Potency,[2],inactive
O=C1CSc2ccccc2N1Cc1cccc(C(F)(F)F)c1,Potency,[1],inactive
same,Potency,[2],inactive
